Screening results as filed in PubChem BioAssay.
EP2 mod – modulates human prostaglandin E2 receptor EP2 signaling | EP2-expressing cells, cAMP HTRF FRET, PGE2 co-stimulation | induction, % at 25 µM | actives 0.83% (n = 260,000);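 active means compounds whose cAMP rise, as percent of the full-agonist control response, exceeds 60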;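 further: rat C6 glioma line stably carrying human EP2 under a CMV promoter; the protocol text gives 20 µM as final concentration; 100% = response of wells given 1 µM PGE2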
Rev-erbA mod – modulates human Rev-erb alpha binding to DNA; P20393; Rev-erbα–FITC-DNA binding, fluorescence polarization, 90 min; activity, % at 10 µM; actives 0.79% (n = 370,000); AID 1259318;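 active means activity above about 14%, limit read from the data; passing the limit was not always enough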;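 further: 0% = DMSO wells with 35 nM protein and 100% = DMSO wells with 750 nM protein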
Target sequence (P20393 whole entry, looked up): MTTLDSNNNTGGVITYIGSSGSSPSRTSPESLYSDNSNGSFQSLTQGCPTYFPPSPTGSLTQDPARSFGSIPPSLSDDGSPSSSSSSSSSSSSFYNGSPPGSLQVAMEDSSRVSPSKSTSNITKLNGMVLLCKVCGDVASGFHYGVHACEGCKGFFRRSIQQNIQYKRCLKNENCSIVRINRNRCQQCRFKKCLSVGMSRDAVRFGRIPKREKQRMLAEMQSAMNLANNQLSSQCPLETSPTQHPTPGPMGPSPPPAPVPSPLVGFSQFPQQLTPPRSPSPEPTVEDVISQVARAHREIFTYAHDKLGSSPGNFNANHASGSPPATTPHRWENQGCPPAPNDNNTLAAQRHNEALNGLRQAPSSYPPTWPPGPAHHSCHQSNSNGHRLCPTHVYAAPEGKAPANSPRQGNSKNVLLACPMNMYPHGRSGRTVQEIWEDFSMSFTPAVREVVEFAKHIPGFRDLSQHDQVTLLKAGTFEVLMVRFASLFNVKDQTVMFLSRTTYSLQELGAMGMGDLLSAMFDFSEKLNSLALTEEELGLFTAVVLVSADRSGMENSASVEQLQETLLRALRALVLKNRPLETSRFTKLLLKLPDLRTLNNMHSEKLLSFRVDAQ
PG9 Ab binder – binds the HIV-1 gp120 antibody PG9; TR-FRET gp120-PG9 antibody binding; actives 0.43% (n = 360,000); inhibition, % at 6.7 µM; in the data active means inhibition above about 8.5%
PGE2 EP2 inh – EP2 receptor (human) inhibition | AID 1422 | C6 glioma cells expressing human EP2, cAMP TR-FRET; cells stimulated with saturating PGE2 | P43116 | inhibition, % at 25 µM | actives 0.52% (n = 260,000);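 active means percent inhibition above 40 after rounding to a whole number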;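 further: rat C6 glioma host cells with rolipram phosphodiesterase inhibitor present; the protocol text gives 20 µM as final concentration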
RAM network inh – blocks the yeast RAM network | S. cerevisiae dse1pr::URA3 reporter, 5-FOA growth OD615, 2 d; analog-sensitive cbk1-as2 kinase mutant strain | actives 1.8% (n = 190,000) | inhibition, % at 50 µM;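 active means inhibition above a set limit, 3 SD over mean compound inhibition, cut at about 8.4% in these data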;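 further: 0% = DMSO-only wells with no growth and 100% = 10 µM 1-NA-PP1 full growth; inhibition rescues growth on 5-FOA so higher OD means more RAM inhibition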
SKN-1 inh – inhibitors of C. elegans SKN-1. C. elegans VP596 Pgst-4::GFP/RFP ratio, acrylamide-induced, 24 h. inhibition, % at 21.8 µM. actives 0.49% (n = 360,000). AID 624304;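 active means interference check ratio from 0.5 to 1.5 plus GFP to RFP signal ratio inhibition reaching or exceeding a fixed threshold, cut at about 30% in these data, passing the limit was not always enough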
EP2 confirm – EP2 receptor cAMP induction, counter-screens negative; shares compounds with EP2 mod; C6 glioma EP2 cells, cAMP HTRF induction; plus low (about EC15) PGE2 agonist; calls only at 20 µM (by protocol); actives 47% (n = 1,300); AID 1080;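 active means cAMP induction above 50% in the main assay while under 30% in all four parallel counter assays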;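 further: rat C6 glioma cells stably expressing human EP2 receptor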
PG9 binder conf – PG9 antibody binding, confirmed. shares compounds with PG9 Ab binder. TR-FRET PG9 antibody binding, biochemical. inhibition, % at 6.7 µM. actives 90% (n = 1,500); in the data active means inhibition above about 9%
PGV04 Ab binding – binds control antibody PGV04 in PG9 binder counter-screen; inhibition, % at 6.7 µM; TR-FRET PGV04 antibody-gp120 binding, biochemical; AID 651604; actives 95% (n = 1,500); shares compounds with PG9 Ab binder; in the data active means inhibition above about 9.5%
PG9 bind DR – PG9 antibody binding, dose response; AID 651848; 95 tested, under 10 active; IC50, µM; TR-FRET PG9 antibody-gp120 binding inhibition; shares compounds with PG9 Ab binder; in the data active means IC50 below about 10 µM
PGV04 binding DR – binds control antibody PGV04 in PG9 counter-screen; shares compounds with PG9 Ab binder; TR-FRET binding to control antibody PGV04; IC50, µM; actives 20% (n = 95); AID 651937
PG126 DR counter – PG126 binding, dose response counter-screen. shares compounds with PG9 Ab binder. TR-FRET binding to antibody PG126, counterscreen. IC50, µM. actives 20% (n = 95). AID 651939
* = called active by the depositor. Most compounds without a hit are left out; they make up all but 2.9% or so of the library. Unless noted, no stated cut-off is given here; in the data, active means IC50 below about 9 µM; inactive means the rest.

`COc1cccc(NC(=O)COC(=O)/C=C/c2ccc(Cl)cc2Cl)c1` gave EP2 mod -59, Rev-erbA mod 3, PG9 Ab binder -3, PGE2 EP2 inh 16, RAM network inh 7 and SKN-1 inh -6.
`CCCCc1nc2sc3c(SCC(=O)NCc4ccco4)ncnc3c2c2c1CCC2` gave EP2 mod 68*, Rev-erbA mod 6, PG9 Ab binder 84*, PGE2 EP2 inh 10, RAM network inh 3, SKN-1 inh 6, EP2 confirm inactive, PG9 binder conf 87*, PGV04 Ab binding 82*, PG9 bind DR 3.3*, PGV04 binding DR 1.5* and PG126 DR counter 1.7*.
For Cc1ccc(N/C(C(Cl)=C(Cl)Cl)=C(/Cl)[N+](=O)[O-])c(C)c1 the results were EP2 mod 73*, Rev-erbA mod 1, PG9 Ab binder 0, PGE2 EP2 inh 10, RAM network inh 9.4*, SKN-1 inh 10 and EP2 confirm active.
Cc1cccc(-n2c(=S)[nH]c3c(oc4ccccc43)c2=O)c1 was read as EP2 mod 71*, Rev-erbA mod -1, PG9 Ab binder 16*, PGE2 EP2 inh 13, RAM network inh 6, SKN-1 inh 9, EP2 confirm inactive, PG9 binder conf 7 and PGV04 Ab binding 9.4*.
Screening C=CCn1c(=O)c(C(=O)NCCc2ccccc2)c(O)c2ccccc21 returned EP2 mod 67*, Rev-erbA mod 12, PG9 Ab binder -1, PGE2 EP2 inh 8, RAM network inh 10*, SKN-1 inh 13 and EP2 confirm inactive.
Cc1cc2ccccc2nc1SCC(=O)NC1CCCC1 was read as EP2 mod 77*, Rev-erbA mod 5, PG9 Ab binder 9.7*, PGE2 EP2 inh 10, RAM network inh -1, SKN-1 inh 14, EP2 confirm inactive, PG9 binder conf 15* and PGV04 Ab binding 18*.
CN(C)S(=O)(=O)c1ccc(S(=O)(=O)N2CCCCC2)cc1 was read as EP2 mod -4 and PGE2 EP2 inh 5.
Screening CCOC1OC(=O)C(Cl)=C1Nc1ccc(C)cc1 (stereo not drawn) returned EP2 mod 2, Rev-erbA mod -4, PG9 Ab binder -4, PGE2 EP2 inh 5, RAM network inh 0 and SKN-1 inh 4.
`CCn1c(=S)[nH]c2c(c1=O)C(C)(C)Cc1ccccc1-2` gave EP2 mod 66*, Rev-erbA mod -4, PG9 Ab binder 24*, PGE2 EP2 inh 21, RAM network inh 3, SKN-1 inh -2, EP2 confirm inactive, PG9 binder conf 14*, PGV04 Ab binding 12*, PG9 bind DR >67, PGV04 binding DR inactive and PG126 DR counter inactive.
CCc1nc(N2CCC(C)CC2)c2oc3ccccc3c2n1 was read as EP2 mod 70*, Rev-erbA mod 7, PG9 Ab binder 1, PGE2 EP2 inh 5, RAM network inh 3, SKN-1 inh 6 and EP2 confirm inactive.
`Cc1ccnc(NC(=O)c2ccc(N)cc2)c1` gave EP2 mod -4 and PGE2 EP2 inh 18.
Screening O=C(Nc1ccc(S(=O)(=O)NCc2ccco2)cc1)c1cccc(Cl)c1 returned EP2 mod -38 and PGE2 EP2 inh 14.
`CCc1c(C)nc2ccc(Br)cc2c1SCCC#N` gave EP2 mod 65*, Rev-erbA mod 5, PG9 Ab binder 11*, PGE2 EP2 inh 12, RAM network inh 0, SKN-1 inh 18, EP2 confirm inactive, PG9 binder conf 13* and PGV04 Ab binding 20*.
`Cc1cc(C)c2cc(CN(CCc3ccccc3)Cc3nnnn3CC3CCCO3)c(=O)[nH]c2c1` (stereo not drawn) gave EP2 mod -4 and PGE2 EP2 inh 21.
Screening COc1cccc([C@@H]2C[C@H](C(=O)N3CCCC3)N(C)S(=O)(=O)N2)c1 returned EP2 mod -5.
O=c1c2oc3ccccc3c2[nH]c(=S)n1-c1ccccc1 was read as EP2 mod 71*, Rev-erbA mod 8, PG9 Ab binder 17*, PGE2 EP2 inh 13, RAM network inh 4, SKN-1 inh 9, EP2 confirm inactive, PG9 binder conf 14*, PGV04 Ab binding 13*, PG9 bind DR inactive, PGV04 binding DR inactive and PG126 DR counter inactive.
CC(C)(C)C1CCc2onc(C(=O)Nc3cccnc3)c2C1 (stereo not drawn) was read as EP2 mod 52, Rev-erbA mod -5, PG9 Ab binder 1, PGE2 EP2 inh 3, RAM network inh 1, SKN-1 inh -8 and EP2 confirm inactive.
CSc1nc(Sc2ccccc2Cl)c2ccccc2n1 was read as EP2 mod 67*, Rev-erbA mod 3, PG9 Ab binder 9.1*, PGE2 EP2 inh 18, RAM network inh 3, SKN-1 inh 8, EP2 confirm inactive, PG9 binder conf 17* and PGV04 Ab binding 22*.
For COc1ccc(CC(=O)NCCCn2c(-c3cccnc3C)cc3cccnc32)cc1 the results were EP2 mod -20 and PGE2 EP2 inh 12.
For Cc1c(C(=O)NC2(c3ccccc3)CCCC2)sc2ncn(C)c(=O)c12 the results were EP2 mod -8 and PGE2 EP2 inh 6.
COC(=O)c1ccc(NC(=O)c2ccc3c(c2)C(=O)N(Cc2cccnc2)C3=O)cc1 was read as Rev-erbA mod 4, PG9 Ab binder -2 and SKN-1 inh 3.
CCC(CN1CCCCC1)NC(=O)Cc1c(C)nc(OC)nc1OC (stereo not drawn) was read as EP2 mod -2 and PGE2 EP2 inh 5.
